# Source: PubChem (National Center for Advancing Translational Sciences (NCATS))
# FLuc inh: firefly luciferase inhibition; P08659; purified firefly luciferase, luminescence, 8 min; Potency, µM (highest dose often 57.1 µM), without a hit: top-dose activity change, negative = inhibition, hits mostly inhibitors; 72,000 tested, 2.2% active; further: on the % scale 0 is the no-effect control and ±100 the full control effect; nearly all actives have a fitted effect of over 40% in size
# Target sequence (P08659 whole entry, looked up): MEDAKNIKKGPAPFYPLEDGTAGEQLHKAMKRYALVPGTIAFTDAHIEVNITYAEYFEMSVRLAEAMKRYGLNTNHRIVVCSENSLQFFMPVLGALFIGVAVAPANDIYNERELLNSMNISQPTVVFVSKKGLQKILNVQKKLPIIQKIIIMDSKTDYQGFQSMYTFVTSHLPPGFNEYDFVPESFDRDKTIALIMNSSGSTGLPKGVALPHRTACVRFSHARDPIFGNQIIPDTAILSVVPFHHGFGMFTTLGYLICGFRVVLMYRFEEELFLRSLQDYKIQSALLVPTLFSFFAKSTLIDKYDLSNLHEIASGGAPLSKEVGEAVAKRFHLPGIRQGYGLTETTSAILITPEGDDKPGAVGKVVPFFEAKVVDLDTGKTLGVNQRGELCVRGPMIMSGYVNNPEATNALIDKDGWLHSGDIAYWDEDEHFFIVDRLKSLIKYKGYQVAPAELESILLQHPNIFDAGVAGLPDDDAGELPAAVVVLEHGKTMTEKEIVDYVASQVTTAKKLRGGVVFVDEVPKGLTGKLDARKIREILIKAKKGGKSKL
#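 Here, luciferase activity is measured as luminescence following an 8 min room-temperature reaction at 10 uM ATP, pH 7.2. Every library sample is titrated.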
# Bst PK mod: modulators of Bacillus stearothermophilus pyruvate kinase; purified pyruvate kinase, luminescence ATP production; ribose 5-phosphate activator present at AC10; Potency, µM; 51,000 tested, 1.2% active; in the data active means potency below about 11 µM; inconclusive means mostly about 12 µM to 25 µM;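 the screen sought inhibitors and activators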;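 further: scaled between full activation by ribose 5 phosphate and full inhibition by luteolin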
# Tau filament bind: tau filament binding. P10636. 71,000 tested, 2% active. recombinant tau filaments, thioflavin S fluorescence, 15 h; filaments grown with octadecylsulfate alongside compound. Potency, µM (doses to about 57.1 µM), inactives show at the top dose activity change, negative = inhibition;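 further: on the % scale 0 is the no-effect control and ±100 the full control effect; actives lower thioflavin S fluorescence by blocking filaments or displacing dye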
#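 ThS-based fibril read: tau 1 uM final, inducer ODS 30 uM final, 37 C for 15 h, ex 450/em 510 nm.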
# TSHR ag: TSH receptor (human) agonism | P16473 | HEK293-CNG-TSHR cells (CNG channel as cAMP sensor), membrane potential dye, cAMP | Potency, µM (doses to about 57.1 µM), inactives show at the highest dose activation, most hits filed as activators | 73,000 tested, 0.48% active | AID 926; active means well fitted activation curve with a large enough effect in the main read-out, with a control signal flat, not every such curve was filed as active; inconclusive means small, poorly fitted or top-dose-only effect, or a change in a side signal; inactive means no such curve, though single readings can be large or run the other way; % of control where 0% means no effect;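 further: the control signal comes from parental cells without the receptor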
#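 HEK 293 cells stably expressing TSHR and a cAMP-gated CNG channel; parental CNG-only cells as counterscreen. Cells preloaded 60 min with membrane potential dye plus 100 uM RO 20-1724, then compound 30 min; fluorescence read at 590 nm.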
# HEK293 cAMP ctrl: parental HEK293 cAMP activation (counter-screen) | parental HEK293 CNG cAMP sensor, membrane potential fluorescence | AID 938 | 73,000 tested, 2.5% active | Potency, µM (titrated, usually from 57.1 µM), for the others: top-dose activation, actives largely listed as activators; further: % of control where 0% means no effect; nearly all actives have a fitted effect of over 55% in size
#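 Parental HEK 293 cells stably expressing a cAMP-gated CNG channel were loaded with membrane potential dye containing 100 uM RO 20-1724 for 60 min. Compound added for 30 min; depolarization read as fluorescence intensity at 590 nm.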
# ALOX15 inhib: 15-hLO (ALOX15) enzyme inhibition. P16050. purified 15hLO-1, xylenol orange hydroperoxide absorbance. Potency, µM (top dose mostly 57.1 µM), without a hit: at the highest dose activity change, negative = inhibition, hits mostly inhibitors. 74,000 tested, 1.4% active; further: on the % scale 0 is the no-effect control and ±100 the full control effect; nearly all actives have a fitted effect of over 55% in size
#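 Compounds were preincubated 15 min at room temperature with 40 nM purified human enzyme (25 mM Hepes pH 7.5, 0.01% Triton X-100); 50 uM arachidonic acid reacted 6 min. Fe-xylenol orange detection, 30 min, absorbance ratio 573/405 nm.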
# Active calls of the source: *; i = inactive; ? = inconclusive; / = no result shown; [ ] = another dose, or the depositor's remark. A selection: hits, their analogues and other compounds. The true share with any hit is near 7.8%. Unless noted, the call rests on the fitted dose curve; in most records, active means well fitted curve in the direction sought with a large enough effect; inconclusive means small, poorly fitted or top-dose-only effect, or another doubt; inactive means no such curve, though single readings can be large; an effect the other way counts as inactive or inconclusive. Potency means the concentration at half of the fitted maximal effect.
SMILES,FLuc inh,Bst PK mod,Tau filament bind,TSHR ag,HEK293 cAMP ctrl,ALOX15 inhib
COc1ccc(C2=NOC(CN3C(=O)c4ccccc4S3(=O)=O)C2)cc1 (stereo not drawn),16µM*,i,-7%,5%,-4%,8%
c1ccc(OCc2nc3ccccc3s2)cc1,13µM*,i,5%,12%,20%,2%
S=c1nc[nH]c2c1ncn2Cc1ccco1,2%[11.4 µM],/,-3%[11.4 µM],4%[11.4 µM],18%[11.4 µM],-20%[11.4 µM]
CC1=C2[C@H](/C=C(\C)C(=O)O)CC[C@@H](C)[C@H]2CC1,/,/,-11%,?,?,-11%
O=c1nc(-c2ccccc2)c2ccccc2[nH]1,4%,>57,-8%,?,?,-4%
O=C(COc1ccccc1)Nc1ccccc1N1CCN(c2ccc(F)cc2)CC1,-7%,>57,1%,?,7.9µM*,-6%
CCCCC[C@H](O)/C=C/[C@H]1[C@H](O)CC(=O)[C@@H]1C/C=C\CCCC(=O)O,/,/,/,?,0.01µM*,-16%
Cc1ccc(-c2cc(C(=O)Nc3c(C#N)cnn3C)no2)cc1,13µM*,/,-1%,0%,-2%,-2%
COc1ccc(NC(=O)CSc2nnc(-c3ccoc3C)n2CCc2ccccc2)cc1,2%,>57,7%,25µM*,21%,-23%
CN(Cc1ccco1)c1ncncc1-c1ccccc1C(F)(F)F,-1%[2.29 µM],/,-1%,?,?,10%
O=C(Nc1cccc2cccc(NC(=O)c3ccco3)c12)c1ccco1,2%,>57,13µM*,7%,1%,-14%
CC(=O)OC[C@@H]1O[C@H](C/C=N\OC[C@@H](O)COCc2ccco2)C=C[C@@H]1OC(C)=O,0%[11.4 µM],/,/,15%[11.4 µM],3%[11.4 µM],12%[11.4 µM]
O=C(O)c1cccc(OCCO)c1,1%[11.4 µM],/,3%[11.4 µM],5%[11.4 µM],7%[11.4 µM],9%[11.4 µM]
CC(C)CN(CC(C)C)S(=O)(=O)N1CCC(C(=O)NC2CCCCCCC2)CC1,0%,>57,-30%,?,?,-6%
Cc1cc(N2CCCCC2)n2ncc(-c3ccccc3)c2n1,4µM*,3.4*,-10%,2%[11.4 µM],2%,-3%
CCOCC(=O)Nc1nc2ccc(C)cc2s1,25µM*,/,-20%,1%,11%,-10%
O=C(COC(=O)c1cnccn1)c1ccc2c(c1)CCCC2,20µM*,/,-24%,5%,6%,4%
Cn1nnnc1SCc1ccc(C(=O)Nc2nccs2)cc1,1µM*,1*,2.5µM*,-5%,-4%,?
CCCC(c1nnnn1Cc1cccs1)N1CCN(C2CCCC2)CC1 (stereo not drawn),1%,>57,-3%,?,?,7%
O=C(O)C(Cc1c[nH]c2ccccc12)NS(=O)(=O)c1cccc2nsnc12 (stereo not drawn),-4%[25.5 µM],>26,/,/,/,/
CC(=O)c1cccc(NC(=O)CN(c2ccc(C)cc2)S(=O)(=O)c2cccc3nonc23)c1,-3%,>57,4µM*,11%,-10%,-6%
O=C(c1ccncc1)N1CCC[C@@]2(CCN(c3ccccn3)C2)C1,-1%[11.4 µM],/,1%,-2%,1%,3%
Cc1ccc(C2/C(=C(\O)c3c(C)nc4ccccn34)C(=O)C(=O)N2CCCN2CCOCC2)o1 (stereo not drawn),0%,>57,24%,-5%,3%,0%
COc1ccc(C(=O)N2CCC3(CCN(C)CC3)CC2)cc1,2%[11.4 µM],/,16µM*,-3%,-13%,2%
C[N+]1(C)C2CCC1CC(OC(=O)C(O)c1ccccc1)C2 (stereo not drawn),/,/,/,/,/,-4%
SMILES,FLuc inh,Bst PK mod,Tau filament bind,TSHR ag,HEK293 cAMP ctrl,ALOX15 inhib
O=C1c2ccccc2S(=O)(=O)N1CC1CC(c2ccccc2)=NO1 (stereo not drawn),?,/,-6%,4%,-8%,3%
O=C(O)CSc1ccc(N=C=S)cc1,2%[11.4 µM],/,1%[11.4 µM],5%[11.4 µM],-6%[11.4 µM],3%[11.4 µM]
CCn1c(C)cc(=S)c2ccccc21,-1%,>57,5µM*,-4%[11.4 µM],0%,-26%
N[C@H](C(=O)O)[C@@H](O)c1cnc[nH]1,0%[11.4 µM],/,4%[11.4 µM],-4%[11.4 µM],1%[11.4 µM],9%[11.4 µM]
N#CC1=C(N)N(c2ccccc2)C2=C(C(=O)CCC2)C1c1cccs1 (stereo not drawn),-6%,>57,20µM*,-2%[11.4 µM],6%,?
COc1ccc(-c2nn3c(-c4ccc(F)cc4)nnc3s2)cc1,1%,/,i,?,?,-9%
CC(C)OC(=O)CSc1nnc(Cc2ccccc2)n1Cc1ccco1,2%,>57,11%,?,5µM*,13%
O=C1Nc2ccccc2C12Nc1ccccc1-c1nc3ccccc3n12 (stereo not drawn),-5%,>57,-23%,17%,8%,?
O=c1n(Cc2cc3c(cc2Cl)OCO3)c(=O)n2n1CC[C@H]1/C(=N\OC[C@@H](O)COCc3ccco3)[C@H]3O[C@@H]3[C@@H](O)[C@@H]12,0%[11.4 µM],/,/,3%[11.4 µM],0%[11.4 µM],9%[11.4 µM]
C=C(C)C(=O)OCCCCCCCCCC,/,/,11%,?,-4%,5%
CN/C=C1\C(=O)C(C)(C)Oc2ccc3ccc(=O)oc3c21,-2%,>57,-11%,-1%,3%,6%
Cc1cc(/C=C\c2ccc3cc(N(C)C)ccc3[n+]2C)c(C)n1-c1ccccc1,/,/,3.2µM*,-2%[25.6 µM],7%[25.6 µM],/
N=c1c2c(-c3ccccc3)c(-c3ccccc3)n(Cc3ccccc3)c2ncn1CCCn1ccnc1,4%[25.5 µM],>26,/,/,/,/
CCn1c(N)c(C(=O)NCC2CCCO2)sc1=S (stereo not drawn),-3%,>57,7%,?,?,10µM*
CCOC(=O)C1=CC(OC(CC)CC)C(NC(C)=O)C(N)C1 (stereo not drawn),/,/,/,/,/,-4%
CC(C)(C)NC(=O)C(c1ccncc1)N(Cc1cccs1)C(=O)Cn1nnc(-c2cccs2)n1 (stereo not drawn),0%,>57,-7%,?,20µM*,3%
CC(C)(C)C(=O)c1sc(Nc2ccccc2)nc1N,13µM*,?,-18%,-8%,-3%,-14%
OC[C@@H]1O[C@@H](n2cnc3c(NC4CCCC4)ncnc32)[C@@H](O)[C@H]1O,2%,/,-10%,?,?,-5%
CCCC(=O)c1cc(O)c(O)cc1O,/,/,?,?,?,4µM*
COc1ccc(C(CC(=O)NC(C)(C)C)n2cccc2)cc1 (stereo not drawn),1%,>57,3%,14%,10%,-5%
CSc1ccc2c(c1)N(CCCN(C)C)c1ccccc1S2,3%[11.4 µM],/,3.2µM*,1%[11.4 µM],0%[11.4 µM],-9%[11.4 µM]
CC1CCc2c(sc3ncn4c(SCC(=O)NCc5ccco5)nnc4c23)C1 (stereo not drawn),0%,>57,4%,?,25µM*,-15%
CCCCC(=O)Nc1cccc(NC(=O)c2ccc3c(c2)OCO3)c1,?,>57,25%,1%,-2%,-1%
